Giardia killer: Giardia lamblia killing; Giardia lamblia trophozoite viability; activity change, % at 7.66 µM, hits read low; actives 0.15% (n = 340,000); AID 540267; in the data active = activity change below about -80%; inconclusive = between about -30% and that limit;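 note: parasites exposed to compound for two days anaerobically before the ATP read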
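Anaerobic 48 hrs incubation at 37 deg C of 100 trophozoites/well with test compounds; ATPLite 1-Step luminescence, 15-30 min RT, reports cellular ATP as viability.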
TDP1 cell CPT: DT40-hTDP1 cell growth loss with CPT; chicken DT40 Tdp1-/-;hTDP1 cells + 20 nM CPT, ATP luminescence, 48 h; Potency, µM (highest dose often 46.2 µM), without a hit: top-dose activity change, negative = growth inhibition, actives largely listed as inhibitors; actives 12% (n = 420,000); AID 686979; note: potency is the fitted concentration of half-maximal effect; nearly all actives have a fitted effect of over 55% in size
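Chicken DT40 Tdp1-/- cells complemented with human TDP1, 400 cells/well, exposed to compounds plus 20 nM camptothecin for at least 48 h at 37 C; viability read as ATP content by CellTiter-Glo luminescence.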
IL1B secr inh: inflammasome signaling inhibition, IL-1 beta readout; AID 743279; actives 4.7% (n = 360,000); THP-1 LPS/ATP IL-1B secretion, AlphaLISA, 16 h; active compounds read low; activity change, % at 57.5 µM; in the data active = activity change below about -50%; inconclusive = mostly about -30% to -49%
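Secreted IL-1B measured by AlphaLISA bead assay after 16 h compound exposure of THP-1 cells; compounds (final up to 57.5 uM) added 1 h before LPS (250 ng/mL) and ATP (1.25 mM) stimulation; lower signal means less secretion.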
TDP1 cell noCPT: qHTS for Inhibitors of human tyrosyl-DNA phosphodiesterase 1 (TDP1): qHTS in cells in absence of CPT. DT40 Tdp1-/- hTDP1 cells, no CPT, ATP luminescence, 48 h. Potency, µM (doses to about 46.2 µM), without a hit: at the highest dose activity change, negative = growth inhibition, hits mostly inhibitors. actives 15% (n = 420,000); note: potency is the fitted concentration of half-maximal effect; nearly all actives have a fitted effect of over 55% in size
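Chicken DT40 Tdp1-/- cells complemented with human TDP1, screened without camptothecin (DMSO vehicle only), 400 cells/well. Compounds pin-transferred, cells incubated at 37 °C for at least 48 hr. Growth read as ATP-dependent luminescence (CellTiter-Glo, 30 min at RT).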
ELG1 repair inh: blocks ELG1-dependent DNA repair in HEK293T cells. HEK293T ELG1-luciferase reporter, luminescence, 16 h; DNA damage induced by 5-fluorouridine. actives 2.3% (n = 330,000). Potency, µM (titrated, usually from 46.1 µM), for the others: at the top dose activity change, negative = inhibition, usual class: inhibitors; note: potency is the fitted concentration of half-maximal effect; nearly all actives have a fitted effect of over 55% in size
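Reporter activity after DNA damage by 5-fluorouridine is monitored. Compound-treated cells incubate 16 hr at 37 °C, then ONE-Glo is added for 30 min before luminescence reading.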
TDP1 inh: TDP1 (human) enzyme inhibition; Q9NUW8; recombinant TDP1, AlphaScreen DNA substrate cleavage; Potency, µM (top dose mostly 130 µM), inactives show top-dose activity change, negative = inhibition, usual class: inhibitors; actives 0.28% (n = 350,000); AID 485290; note: potency is the fitted concentration of half-maximal effect; nearly all actives have a fitted effect of over 40% in size
Target sequence (Q9NUW8 whole entry, looked up): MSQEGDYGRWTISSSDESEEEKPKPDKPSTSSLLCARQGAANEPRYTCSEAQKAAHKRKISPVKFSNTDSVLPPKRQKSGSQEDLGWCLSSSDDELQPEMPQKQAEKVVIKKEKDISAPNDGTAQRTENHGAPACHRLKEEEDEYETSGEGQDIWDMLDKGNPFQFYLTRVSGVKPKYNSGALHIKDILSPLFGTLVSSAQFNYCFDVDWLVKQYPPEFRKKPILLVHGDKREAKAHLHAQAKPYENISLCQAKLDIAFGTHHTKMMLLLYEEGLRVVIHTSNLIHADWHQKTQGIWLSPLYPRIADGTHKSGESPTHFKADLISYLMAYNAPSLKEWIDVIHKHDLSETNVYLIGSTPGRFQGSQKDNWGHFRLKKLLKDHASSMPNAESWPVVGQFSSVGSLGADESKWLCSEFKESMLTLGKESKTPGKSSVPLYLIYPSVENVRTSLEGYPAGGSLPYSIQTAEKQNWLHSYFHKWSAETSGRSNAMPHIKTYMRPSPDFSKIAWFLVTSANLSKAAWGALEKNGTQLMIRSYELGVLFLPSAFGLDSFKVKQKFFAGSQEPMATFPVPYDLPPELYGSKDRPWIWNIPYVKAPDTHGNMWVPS
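E. coli-derived human Tdp1, 1 nM final. Cpd preinc 15 min RT; substrate 15 nM final, 5 min RT; AS bead mix 10 ug/ml final, 10 min RT. Signal loss = tyrosine-FITC cleavage. No-enzyme wells = max signal.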
Numbers without * were called inactive; i = inactive; ? = inconclusive; · = no result shown; [ ] = dose if it differs, or a comment. In the library only some 19% were active in any assay of this set; here they are far more common. Unless noted, calls come from the whole dose curve; as a rule, active = well fitted curve in the direction sought with a large enough effect; inconclusive = small, poorly fitted or top-dose-only effect, or another doubt; inactive = no such curve, though single readings can be large; an effect the other way counts as inactive or inconclusive. % is set by controls: 0 for no effect and ±100 for the full control effect.

SMILES	Giardia killer	TDP1 cell CPT	IL1B secr inh	TDP1 cell noCPT	ELG1 repair inh	TDP1 inh
CCCn1ncc2c(Nc3ccc(C)c(C)c3)ncnc21	0	?	-64*	?	?	4%
COc1cc2nc(-c3ccccc3)nc(N3CCCC3)c2cc1OC	·	·	·	·	-3%	-8%
Cc1ccc(NS(=O)(=O)c2ccc3c(c2)CCO3)cc1C	·	·	·	·	·	1%
Cc1ccccc1NS(=O)(=O)c1ccc(C(=O)N2CCCCCCC2)cc1	3	?	-13	?	-18%	·
CCN(CC)c1ccc(CNc2nc3ccccc3n2C)cc1	-9	-27%	-20	-8%	-11%	·
Cc1ccc(-n2ncc3c(SCc4cccc(C)c4)ncnc32)cc1	1	-24%	15	-29%	?	3%
COc1ccccc1N1C(=O)CC(Sc2n[nH]c(-c3cccc(C)c3)n2)C1=O (centres undefined)	-10	2.1µM*	i	2.1µM*	18%	1%
CC(=O)Cc1nsc(NC(=O)c2cccs2)n1	15	?	8	23µM*	28%	8%
Cc1cc2c(cc3c(SCc4ccc(Cl)cc4)nncn32)o1	·	?	·	?	·	5%
O=C(N1CCOCC1)N1CCN(c2nc(-c3ccc(F)cc3)cs2)CC1	1	?	-15	16µM*	-8%	7%
C=C1C(=O)O[C@@H]2C3OC3(C)CC/C=C(\C)CC[C@@H]12 (some centres undefined)	·	11µM*	·	11µM*	·	12%[56.1 µM]
CCN(CC)CCN(C(=O)c1ccc(C(=O)OC)cc1)c1nc2ccc(Cl)cc2s1	·	?	·	?	·	9%
CCCCCCCCCCCCCCCC[N+](C)(C)Cc1ccccc1	·	1.2µM*	·	0.94µM*	·	·
Cc1ccc2sc(N3CCN(C(=O)CCS(=O)(=O)c4ccc(F)cc4)CC3)nc2c1C	·	4.1µM*	·	2.6µM*	·	0%
Cc1cc(C)c2oc(C(=O)Nc3nc4ccc(Cl)cc4s3)cc(=O)c2c1	·	9%	·	7%	·	1%
Cc1ccc(C)c(N2CCN(C(=O)c3cc4sccc4n3C)CC2)c1	1	?	-16	?	?	6%
COc1ccc(-c2cccc(C3C4C=CCCC4(C)C(=O)N3Cc3ccccc3)c2)cc1 (centres undefined)	-23	·	·	·	·	10%
Cc1ccc(C(=O)N2CCN(c3ccc(NC(=S)NC(=O)c4cccs4)cc3)CC2)cc1	-13	?	-55*	21µM*	?	9%
CC(=O)CCc1c(C)c2cccc(C)c2[nH]c1=O	-1	18µM*	-15	?	6%	5%
CC1=C(C)CC2(SC1)C(=O)N(c1ccccc1)N=C2N (centres undefined)	4	7.3µM*	-8	21µM*	?	8%
CCCCOc1ccc(CN(CCO)CCO)cc1[N+](=O)[O-]	5	18µM*	-13	-2%	?	-3%
COc1ccccc1/C(C)=N/Oc1cc(N)cc([N+](=O)[O-])c1	16	-4%	-21	-16%	?	-10%
C#Cc1ccc(CN2CCC(Oc3cc(C(=O)NC4CC4)ccc3OC)CC2)cc1	-9	?	-9	?	?	·
Cc1ccc(Cl)cc1NC(=O)CCc1c(C)nc2c3cccnc3nn2c1C	·	?	·	?	·	9%
CCOc1ccc(CCN2C(=S)N([C@@H](Cc3ccc(O)cc3)CN3CCC[C@@H]3CN3C(=S)NC[C@@H]3Cc3ccc(O)cc3)C[C@@H]2Cc2ccc(O)cc2)cc1	·	?	-57*	?	·	·
SMILES	Giardia killer	TDP1 cell CPT	IL1B secr inh	TDP1 cell noCPT	ELG1 repair inh	TDP1 inh
CCC(C)c1nc2ccsc2c(N2CCOC2=O)c1-c1ccccc1 (centres undefined)	35	?	-8	?	·	·
CC(C)C[C@H]1CN(CCCC[C@H]2CNC(=O)C(=O)N2CCC2CCCCC2)C(=O)C(=O)N1CC1CCCCC1	·	16µM*	-24	18µM*	·	·
S=C(Nc1ccccc1)N1CCN(c2ccccc2)CC1	8	?	-8	?	·	·
CCCCN1CCCc2cc(CN(CCCN3CCOCC3)C(=O)Nc3ccc(OCC)cc3)ccc21	·	18µM*	·	18µM*	·	9%
O=C(NCCCN1CCN(c2ccc(F)cc2)CC1)c1sc2ncccc2c1-n1cccc1	·	16µM*	·	?	·	7%
O=C(NCCCSc1ccccc1)c1cccnc1	6	-6%	54	0%	-16%	9%
O=[N+]([O-])c1cccc(OCCN2CCC(Cc3ccccc3)CC2)c1	12	?	-66*	?	-3%	·
COc1ccc(NC(=O)c2ccc3[nH]c(C)c(C)c3c2)c(OC)c1	1	23µM*	-6	18µM*	0%	·
COC(=O)c1ccc(NC(=O)CSc2nc3cccnc3n2C)cc1	23	?	-2	16µM*	?	-3%
CSc1ccc(CCNC(=O)CCc2nnc3ccc(N4CCC5(CC4)OCCO5)nn23)cc1	17	-2%	0	-22%	9.2µM*	1%
Cc1ccc(N(C(=O)c2snc(C(N)=O)c2N)C(C(=O)NC2CCCC2)c2ccc(C)o2)cc1 (centres undefined)	-6	?	-77*	?	?	·
CC1CN(S(=O)(=O)c2cccc(C(=O)OC/C(O)=C(\C#N)c3nc4ccccc4[nH]3)c2)CC(C)O1 (centres undefined)	5	?	5	?	?	5%

Source: PubChem BioAssay
